A short description of assay [1]: Tanguay_ZF_120hpf_JAW_legacy: (Legacy) Oregon State University Tanguay Lab 120 Hour Post-fertilization zebrafish Assay for Jaw Malformation (AID 2283638). An outline of the steps: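 Steps: dechorionate 4 hpf embryos (pronase); plate 1/well at 6 hpf; add test chemical, 0.64% DMSO final; seal, cover, hold at 28C statically to 120 hpf; score jaw defect presence/absence microscopically. Dead embryos not scored.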

Assay [2] is described as follows: Tanguay_ZF_120hpf_OTIC_legacy: (Legacy) Oregon State University Tanguay Lab 120 Hour Post-fertilization zebrafish Assay for Otic Vesicle Malformation (AID 2283639). An outline of the steps: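 Statically exposed wild-type 5D zebrafish embryos, kept sealed and dark at 28C through 120 hours post fertilization, were examined by brightfield microscopy for otic vesicle defects. Responses were recorded as present or absent and analysed relative to DMSO.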

Assay [3] can be described thus: Tanguay_ZF_120hpf_PE_legacy: (Legacy) Oregon State University Tanguay Lab 120 Hour Post-fertilization zebrafish Assay for Pericardial Edema (AID 2283640). The method, boiled down: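 Embryos from wild-type 5D adults were staged, then dosed in 0.64% DMSO. They were kept sealed in the dark at 28C until 120 hpf. Pericardial edema was then recorded as present or absent.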

Assay [4] in a line: Tanguay_ZF_120hpf_CFIN_legacy: (Legacy) Oregon State University Tanguay Lab 120 Hour Post-fertilization zebrafish Assay for Caudal Fin Malformation (AID 2283649). The method, boiled down:
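Binary presence or absence of caudal fin malformation at 120 hpf, read by brightfield microscopy, with DMSO as baseline. Larvae came from 5D wild-type embryos exposed statically from 6 hpf at 28C after pronase dechorionation.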

Assay [5] in a line: Tanguay_ZF_120hpf_PIG_legacy: (Legacy) Oregon State University Tanguay Lab 120 Hour Post-fertilization zebrafish Assay for Pigmentation Malformation (AID 2283650). The method, boiled down: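 Pigment malformation recorded as a binary call at 120 hpf in zebrafish (Tropical 5D) exposed singly from 6 hpf after pronase dechorionation. Static, sealed, 28C exposure, 0.64% DMSO; mortality excludes scoring; positive-direction fit against DMSO.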

Assay [6] can be described thus: Tanguay_ZF_120hpf_CIRC_legacy: (Legacy) Oregon State University Tanguay Lab 120 Hour Post-fertilization zebrafish Assay for Circulatory Malformation (AID 2283651). The method, boiled down: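 Embryos are dechorionated at 4 hpf, plated one per well at 6 hpf, then held under static exposure at 28C until 120 hpf. Malformations are recorded as binary calls; mortality excludes other endpoints.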

The nature of assay [7]: Tanguay_ZF_120hpf_SWIM_legacy: (Legacy) Oregon State University Tanguay Lab 120 Hour Post-fertilization zebrafish Assay for Swim Bladder Malformation (AID 2283654).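 Note: swim bladder malformation in each larva scored yes or no under brightfield.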 The method, boiled down: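 Scoring is binary for swim bladder defects at 120 hpf, by brightfield inspection of zebrafish larvae. Embryos were exposed singly from 6 hpf after pronase dechorionation, at 28C with 0.64% DMSO; mortality excluded scoring.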

Assay [8] can be described thus: Tanguay_ZF_120hpf_TR_legacy: (Legacy) Oregon State University Tanguay Lab 120 Hour Post-fertilization zebrafish Assay for Touch Response (AID 2283667). The method, boiled down: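 Binary touch-response endpoint in larvae at 120 hpf after static waterborne exposure from embryo stage (28°C, 0.64% DMSO vehicle, 5 uM trimethyltin chloride as positive control); embryos dead at 24 or 120 hpf excluded; fitted as gain versus DMSO.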

A short description of assay [9]: Tanguay_ZF_120hpf_BRAI_legacy: (Legacy) Oregon State University Tanguay Lab 120 Hour Post-fertilization zebrafish Assay for Brain Malformation (AID 2283641). The method, boiled down:
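Wild-type 5D larvae, static waterborne exposure to 120 hpf, 28C, 0.64% v/v DMSO. Brightfield scoring of brain defects, binary; dead embryos excluded. Positive ctrl 5uM trimethyltin chloride.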

The nature of assay [10]: Tanguay_ZF_120hpf_SOMI_legacy: (Legacy) Oregon State University Tanguay Lab 120 Hour Post-fertilization zebrafish Assay for Somite Malformation (AID 2283647). An outline of the steps:
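Read-out: presence or absence of somite malformation in 120 hpf larvae, gain-of-signal relative to DMSO baseline. Embryos lacked chorion (pronase, 4 hpf) and were exposed statically from 6 hpf at 28C; dead larvae not scored.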

Assay [11] can be described thus: Tanguay_ZF_120hpf_TRUN_legacy: (Legacy) Oregon State University Tanguay Lab 120 Hour Post-fertilization zebrafish Assay for Truncated Body (AID 2283655). The method, boiled down:
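Truncated body is recorded as a binary endpoint at 120 hpf by brightfield imaging of wild-type 5D larvae. Exposure runs statically from 6 hpf at 28C with 0.64% DMSO; embryos dying earlier are not scored.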

Assay [12] is described as follows: Tanguay_ZF_120hpf_NC_legacy: (Legacy) Oregon State University Tanguay Lab 120 Hour Post-fertilization zebrafish Assay for Notochord and Tail Malformation (AID 2283656). The method, boiled down:
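Binary scoring of notochord distortion by brightfield microscopy; embryos dying were not scored. Wild-type Tropical 5D embryos, chorion removed, exposed singly and statically from 6 to 120 hpf, 28C, sealed, 0.64% DMSO.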

The test system of assay [13] is Thyroperoxidase (TPO), gene 54314. Nature of the assay: CCTE_Simmons_AUR_rTPO: CCTE's Amplex UltraRed Assay for Thyroperoxidase (TPO) Inhibition, Simmons Lab (AID 2283662).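 Note: potency for loss of signal meaning inhibition of peroxidase activity.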 An outline of the steps:
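Rat thyroid microsomes (5 ug protein) were incubated with test compound (8 concentrations, 5 nM–87.5 uM final, 0.5% DMSO), 25 uM Amplex UltraRed and 300 uM H2O2 in 200 mM phosphate buffer for 30 min at 37C in the dark; fluorescence read at 544/590 nm.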

Assay [14] is described as follows: CCTE_Simmons_CellTiterGLO_HEK293T: Viability Assessment in CCTE's Assays for Thyroperoxidase (TPO) Inhibition, Simmons Lab (AID 2283665).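 For AC50: cells exposed to compound for 24 h before readout; actives reduce ATP signal below DMSO vehicle meaning cytotoxicity.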 The method, boiled down:
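Cells were seeded overnight, then exposed to an eight-point series up to 87.5 uM final for 24 hours. CellTiter-Glo reagent was added and luminescence read after 20 min, giving ATP-based viability versus DMSO.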
(ATP-based viability assays read luminescence as a measure of living cells.)

A short description of assay [15]: Tanguay_ZF_120hpf_PFIN_legacy: (Legacy) Oregon State University Tanguay Lab 120 Hour Post-fertilization zebrafish Assay for Pectoral Fin Malformation (AID 2283648).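 Note: each larva judged yes or no for fin defect by brightfield with dead larvae skipped.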 An outline of the steps:
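Pectoral fin malformation was recorded as a binary endpoint at 120 hpf in wild-type Tropical 5D larvae, which had been dechorionated and exposed statically from 6 hpf at 28C in 0.64% DMSO. Dead embryos were excluded.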

In PubChem BioAssay (EPA / NIEHS) one finds outcome and AC50 data, which are given here for 8 molecules.

Records with an inconclusive call do not appear. Calls of active or inactive are those of the source. Rule for the calls: active = hit-call score of the fitted dose curve at least 0.9, where 1 is the maximum; inconclusive = response in the unintended direction; inactive = score below 0.9.

Consider `O=c1[nH]cnc2c1ncn2[C@H]1CC[C@@H](CO)O1`, for which the outcome in [1], in assay [2], in [3], in [4], in assay [5] and in assay [6] was inactive. Also, the molecule was classed as inactive in [7] and in assay [8].
Turning to `CC[C@H](C)C(=O)O[C@H]1C[C@H](O)C=C2C=C[C@H](C)[C@H](CC[C@@H](O)C[C@@H](O)CC(=O)O)[C@H]21`, the outcome in [1], in [2], in assay [9], in assay [10], in [4] and in assay [6] was inactive. For the same molecule, the molecule was called inactive in assay [7], in assay [11], in assay [12] and in assay [8].
Broadly, the AC50 is the concentration at which the activity in the assay is half-maximal. Consider `C[C@@H](Oc1ccc(CNC(=O)c2cccnc2Oc2ccc3c(c2)OCO3)c(F)c1)C(=O)O`, for which the molecule was classed as inactive in assay [1], in [2], in assay [3], in assay [9], in [4] and in assay [5]. Further, the molecule was classed as inactive in [7], in assay [14] and in assay [8]. In assay [13], the AC50 was 22.2 µM (active).
Regarding `C=CCc1cc(S(=O)(=O)c2ccc(O)c(CC=C)c2)ccc1O`, the molecule was classed as inactive in assay [1], in assay [2], in assay [3], in assay [9], in assay [4] and in assay [5]. Besides, the molecule was classed as inactive in assay [6], in [7] and in assay [8]. Further, the AC50 in [13] was 14.6 µM (active); in assay [14] it was 79.5 µM (active).
For the molecule `CCn1nc(C)c2c1C(=O)NCC(c1ccc(O)cc1)=N2`, the molecule was classed as inactive in [1], in assay [2], in [9], in assay [15], in assay [4] and in [5]. Besides, the outcome in assay [6], in assay [7], in [14] and in assay [8] was inactive. Moreover, the AC50 in [13] was 11.9 µM (active).
`CCc1cccc(CC)c1N`: the molecule was classed as inactive in assay [1], in [2], in assay [9], in [10], in assay [4] and in [5]. Further, the call in assay [6], in assay [7] and in assay [8] was inactive.
Consider `Nc1ccn([C@@H]2O[C@H](CO)[C@@H](O)[C@@H]2O)c(=O)n1`, for which the molecule was called inactive in assay [1], in [2], in [3], in assay [9], in assay [10] and in assay [4]. Also, the result in assay [5], in [6], in assay [7], in assay [11], in assay [12] and in assay [8] was inactive.
As to `CC(C)CC(C)O` (configuration not stated), the outcome in [1], in [2], in assay [3], in [9], in assay [5] and in [7] was inactive.
